According to ChEMBL document CHEMBL3988442, “University of Dundee, Small-Polar-MMV Screening Library” (2021):

Target: T1, Aspartate--tRNA(Asp/Asn) ligase (Mycobacterium tuberculosis (strain ATCC 25618 / H37Rv)) (UniProt P9WFW3); also: in the data most compounds retested in dose-response had high values
T1 sequence (whole entry): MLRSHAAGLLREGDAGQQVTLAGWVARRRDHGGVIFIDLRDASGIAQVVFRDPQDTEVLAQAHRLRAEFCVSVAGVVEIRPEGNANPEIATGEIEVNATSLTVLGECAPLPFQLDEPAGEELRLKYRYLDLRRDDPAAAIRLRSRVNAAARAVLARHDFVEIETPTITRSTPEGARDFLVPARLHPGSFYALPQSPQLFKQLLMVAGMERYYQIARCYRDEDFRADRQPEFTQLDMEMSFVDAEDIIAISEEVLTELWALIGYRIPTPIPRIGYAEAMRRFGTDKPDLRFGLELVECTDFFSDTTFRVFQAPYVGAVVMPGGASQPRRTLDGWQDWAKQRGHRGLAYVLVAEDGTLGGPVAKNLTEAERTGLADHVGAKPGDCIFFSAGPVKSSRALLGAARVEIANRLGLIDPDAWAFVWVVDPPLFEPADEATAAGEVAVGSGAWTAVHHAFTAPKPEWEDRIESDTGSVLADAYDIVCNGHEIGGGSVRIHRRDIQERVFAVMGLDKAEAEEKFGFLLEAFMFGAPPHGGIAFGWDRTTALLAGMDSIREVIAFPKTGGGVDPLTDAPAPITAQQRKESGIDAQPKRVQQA
Assay: Assay for Asp RNA synthetase-1 from Mycobacterium tuberculosis
Assay type: functional
Parameters: scale not given: direction of the effect not stated beside the values
Details: 30 µM

Compound | Percent Effect
CCc1nccn1C1CCCN(C(=O)CCc2nccs2)C1 (stereo not given) | 2.69%
CC(NC(=O)NCCCn1cncn1)c1ccc2c(c1)OCCO2 (stereo not given) | 0.175%
O=C(N1CCCO1)[C@@]12CCO[C@@H]1CCN(C1CCCCC1)C2 | -5.76%
Cn1ccnc1CNC(=O)N(CCCO)C1CCCc2ccccc21 (stereo not given) | 0.809%
Cc1ccc(C(=O)NC(CN2CCCC2=O)c2ccccc2)c(=O)[nH]1 (stereo not given) | -6.44%
CC(C)n1ccnc1CN1CCCN(C(=O)COC2CCCC2)CC1 | -1.67%
Cc1nc(C2CCCN(C(=O)c3cnn(C(C)(C)C)c3)C2)no1 (stereo not given) | -4.47%
COCCOc1ccc(NC(=O)C2CC(=O)N(C)C2)cn1 (stereo not given) | 3.77%
CN(C)S(=O)(=O)N1CC[C@]2(C[C@H](Oc3cccnc3)CO2)C1 | 9.53%
CC(C)CC(=O)N1CCc2nc(N3CCOCC3)nc(NC(C)C)c2C1 | -3.63%
NC(=O)N1CCC2(CCN(Cc3cccc(F)c3)CC2)CC1 | -3.39%
O=C(COc1coc(CN2CCOCC2)cc1=O)c1ccc(Cl)cc1 | 4.37%
COc1ccc(CNC(=O)NCC2CCOC2)c(C(F)(F)F)c1 (stereo not given) | -4.04%
O=C(NCCN1CCOCC1)NCC(O)c1cccc(F)c1 (stereo not given) | 2.52%
CC(=O)c1cccc(NC(=O)CN2CCCCC2C2OCCO2)c1 (stereo not given) | 1.76%
Cc1nn(C)c(C)c1C1COCCN1C(=O)c1cnc(N)c(Cl)c1 (stereo not given) | 0.88%
Cc1nc(CC(=O)N2CCCCC2c2ccn3ccnc3n2)cs1 (stereo not given) | -0.0744%
COCCn1ccc2cc(NC(C)=O)ccc21 | -5.18%
CCc1noc(CN2CCN(C(=O)N(C)C)CC2)n1 | -1.26%

Target: Shiga toxin 2 (Escherichia coli O157:H7) (UniProt P09385+P09386)
Assay: E. coli 0.157:H7 Shiga Toxin SOP - stx2 screening assay
Assay type: functional
Parameters: scale not given: direction of the effect not stated beside the values
Details: 30 µM

Compound | Percent Effect
CNC(=O)CS(=O)(=O)C1CCN(S(=O)(=O)c2ccccc2Br)CC1 | -14%
COc1ccc(C2CCCN2S(=O)(=O)N(C)CC(C)C)cc1 (stereo not given) | -7.35%
O=C(CC1CC1)N1C[C@@H]2CCN(c3cnccn3)C[C@@H]2C1 | -0.992%
Cc1nc(C)c(C(=O)OCCNc2ncccc2C#N)s1 | -15.1%
Cc1ccc(CNC(=O)Nc2nnc(C)s2)cn1 | -6.66%
COCC1CN(Cc2ccc(C)o2)Cc2cn(C)nc21 (stereo not given) | -13.2%
c1cncc(COCc2nnc3n2CCN(Cc2ccsc2)C3)c1 | -54.6%
FC(F)(F)c1cccc(C2(CNCc3ccncc3)CCOCC2)c1 | -27.1%
Cc1cc(CNC(=O)C2CCCCN2C(=O)OC(C)(C)C)no1 (stereo not given) | 10.5%
COc1ccc2c(c1)OCC(CNC(=O)c1ccncc1)C2 (stereo not given) | 17.7%
c1ccc(-c2cnc(CNC3CCCN(c4cccnn4)C3)o2)cc1 (stereo not given) | 4.96%
O=C(c1ccc(F)cc1Cl)N1CCC(Nc2cccnn2)CC1 | -21.1%
CC(C)Cc1noc(CN2CCN(c3nccs3)CC2)n1 | 11.6%
COc1cccc(CN(C)S(=O)(=O)N2CCOCC2)c1 | 9.56%
CC(O)CN1CCN(C(=O)c2cn(-c3ccccc3Cl)nn2)CC1 (stereo not given) | -10.2%
CCn1ncc2c1CCCC2NCc1cccc2c1OCCO2 (stereo not given) | -6.1%
CCN(CC)C(=O)c1nnc2ccc(N3CCOCC3)cc2n1 | -18.6%
CCN1CC(C(=O)N2CCC(Oc3ccccc3Cl)CC2)CC1=O (stereo not given) | -34.4%

Compound | Percent Effect
Cn1cc(C2CCCN2CCCc2nc(-c3cccs3)no2)cn1 (stereo not given) | 6.08%
Cc1ccccc1C1(CNC(=O)NCCc2nnc3n2CCC3)CC1 | -0.461%
Cn1cnc2c1C(COCc1ccccc1)N(Cc1ccncc1)CC2 (stereo not given) | -1.07%
CCc1nccn1C1CCCN(C(=O)CCc2nccs2)C1 (stereo not given) | 16.2%
CC(NC(=O)NCCCn1cncn1)c1ccc2c(c1)OCCO2 (stereo not given) | 17.4%
O=C(N1CCCO1)[C@@]12CCO[C@@H]1CCN(C1CCCCC1)C2 | -31.5%
Cn1ccnc1CNC(=O)N(CCCO)C1CCCc2ccccc21 (stereo not given) | 1.57%
Cc1ccc(C(=O)NC(CN2CCCC2=O)c2ccccc2)c(=O)[nH]1 (stereo not given) | 2.19%
CC(C)n1ccnc1CN1CCCN(C(=O)COC2CCCC2)CC1 | -3.07%
Cc1nc(C2CCCN(C(=O)c3cnn(C(C)(C)C)c3)C2)no1 (stereo not given) | -34.6%
COCCOc1ccc(NC(=O)C2CC(=O)N(C)C2)cn1 (stereo not given) | -88.5%
CN(C)S(=O)(=O)N1CC[C@]2(C[C@H](Oc3cccnc3)CO2)C1 | -27.2%
CC(C)CC(=O)N1CCc2nc(N3CCOCC3)nc(NC(C)C)c2C1 | 6.88%
NC(=O)N1CCC2(CCN(Cc3cccc(F)c3)CC2)CC1 | -34.5%
O=C(COc1coc(CN2CCOCC2)cc1=O)c1ccc(Cl)cc1 | -57.8%
COc1ccc(CNC(=O)NCC2CCOC2)c(C(F)(F)F)c1 (stereo not given) | -3.72%
O=C(NCCN1CCOCC1)NCC(O)c1cccc(F)c1 (stereo not given) | 4.91%
CC(=O)c1cccc(NC(=O)CN2CCCCC2C2OCCO2)c1 (stereo not given) | -1.62%
